Seven compounds from PubChem BioAssay (NCI) can be followed below.

SMILES strings stand for the structures. Compounds without any hit were thinned out: in the full panel of roughly 83,000, 20% have a hit.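 The test compound was applied at a single concentration to cells in 96-well plates for 48 hours, and percent growth was recorded.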 Unmarked numbers belong to inactive results. Activity calls are given as the source filed them. Rule for the calls: active = growth percent below 10; inactive = the rest.

Among the test systems are DU-145 prostate; K-562 leukemia; MALME-3M melanoma; MDA-MB-231 breast; RXF 393 renal; SF-268 CNS; SF-295 CNS; SF-539 CNS; UACC-257 melanoma; M14 melanoma; HCT-15 colon; HT29 colon; SNB-75 CNS; SNB-19 CNS; U251 CNS; PC-3 prostate; SK-MEL-5 melanoma; UACC-62 melanoma; LOX IMVI melanoma; SK-MEL-28 melanoma.
Holding throughout (test): NCI-60 one-dose screen, 48 h (100 = growth as untreated, 0 = no growth, -100 = all killed)
Holding throughout (conditions): 10 µM unless noted

For the compound `CCCCN1C(=O)/C(=c2\sc3n(c2=O)C2C(NN=3)N(CC)C(=O)N2CC)c2ccccc21` (stereo not given), the growth in the test with DU-145 prostate is 8.48% (active); in the test with K-562 leukemia it was 5.85% (active); in the test with MALME-3M melanoma it was 36.4%; in the test on MDA-MB-231 breast it was 8.32% (active); in the test with RXF 393 renal, -29.5% (active); in the test on SF-268 CNS it was 42.5%. Besides, the growth in the test with SF-295 CNS was 2.37% (active); with SF-539 CNS, -40.4% (active); in the test on UACC-257 melanoma, -9.63% (active); in the test with M14 melanoma, 6.24% (active); in the test with HCT-15 colon, 8.29% (active); with HT29 colon, 0.704% (active). Moreover, the growth was -17.6% (active) in the test on SNB-75 CNS; 25% in the test with SNB-19 CNS; 5.8% (active) in the test on U251 CNS; 20.7% in the test on PC-3 prostate; 29.2% with SK-MEL-5 melanoma; 18.9% in the test with UACC-62 melanoma. Also, the growth was 20.1% with LOX IMVI melanoma and 48.1% with SK-MEL-28 melanoma.
`N#Cc1cnc(NCCc2ccncc2)nc1-n1cnc2ccccc21`: the growth in the test on DU-145 prostate is 51.9%; in the test with K-562 leukemia it was 60.9%; with MALME-3M melanoma, 69%; in the test with MDA-MB-231 breast, 76.2%; in the test on RXF 393 renal, 52.7%; in the test with SF-268 CNS it was 53%. Also, the growth in the test on SF-295 CNS is 75.1%; in the test on SF-539 CNS, 61.3%; in the test on UACC-257 melanoma, 102%; in the test on M14 melanoma it was 47.9%; in the test with HCT-15 colon, 36.8%; in the test on HT29 colon it was 49%. The growth is 82.6% in the test on SNB-75 CNS; 94.7% with SNB-19 CNS; 58.7% with U251 CNS; 64.1% with PC-3 prostate; 79.8% in the test with SK-MEL-5 melanoma; 48.5% with UACC-62 melanoma. The growth in the test with LOX IMVI melanoma was 41.2%; with SK-MEL-28 melanoma, 80.9%.
In the case of `CC(C)N1CCN(Cc2ccc3c(NNC(=O)c4ccccc4)nc4cc(F)ccc4n23)CC1`, the growth with DU-145 prostate was 30.8%; in the test on K-562 leukemia it was 15.7%; in the test with MALME-3M melanoma it was 25%; in the test with MDA-MB-231 breast, 43.1%; in the test on RXF 393 renal it was 37.7%; in the test on SF-268 CNS, 24.1%. Besides, the growth is 16.5% in the test on SF-295 CNS; 10.5% in the test with SF-539 CNS; 12.4% with UACC-257 melanoma; 6.58% (active) in the test with M14 melanoma; 31.7% in the test on HCT-15 colon; 31.3% with HT29 colon. Further, the growth with SNB-75 CNS is 54.7%; with SNB-19 CNS, 29.7%; in the test with U251 CNS it was 17%; in the test with PC-3 prostate, 36.9%; in the test on SK-MEL-5 melanoma it was -8.08% (active); in the test with UACC-62 melanoma, 7.2% (active). Also, the growth is 6.12% (active) in the test with LOX IMVI melanoma and 29.5% in the test with SK-MEL-28 melanoma.
With `COc1ccc(-c2cc(-c3ccc(Cl)cc3)c(C#N)c(=O)n2CCCCC(=O)Nc2ccccc2N)cc1`, the growth is 59.9% with DU-145 prostate; 24.8% with K-562 leukemia; 59.3% with MALME-3M melanoma; 39.3% in the test with MDA-MB-231 breast; 14.2% in the test on RXF 393 renal; 65.5% in the test on SF-268 CNS. The growth in the test on SF-295 CNS was -14.5% (active); in the test on SF-539 CNS, 73.9%; with UACC-257 melanoma it was 44.7%; in the test on M14 melanoma, -7.3% (active); in the test with HCT-15 colon it was 19.3%; in the test with HT29 colon it was 21.1%. Besides, the growth with SNB-75 CNS was 22.5%; with SNB-19 CNS it was 69.9%; in the test on U251 CNS, 55.1%; in the test with PC-3 prostate, 50.1%; with SK-MEL-5 melanoma it was -39.1% (active); in the test on UACC-62 melanoma it was 23.7%. Besides, the values for the growth with LOX IMVI melanoma and in the test on SK-MEL-28 melanoma were -60.9% (active) and 65.4%, respectively.
In the case of `CC1=Nc2cnc(Nc3ccc(OCCN4CCCC4)cc3)nc2Nc2ccccc21`, the growth was 56.1% in the test on DU-145 prostate; 39.6% with K-562 leukemia; 68% with MALME-3M melanoma; 59.7% in the test with MDA-MB-231 breast; 36% with RXF 393 renal; 63.9% in the test on SF-268 CNS. Also, the growth in the test with SF-295 CNS is 85.6%; with SF-539 CNS it was 68.6%; in the test with UACC-257 melanoma, 89.3%; in the test with M14 melanoma, 52.6%; in the test with HCT-15 colon, 33.9%; in the test on HT29 colon, 60.9%. Besides, the growth in the test with SNB-75 CNS was 20.1%; with SNB-19 CNS, 91.1%; in the test with U251 CNS it was 80.9%; with PC-3 prostate it was 61.7%; with SK-MEL-5 melanoma, 71.6%; in the test on UACC-62 melanoma, 84.3%. Also, the growth with LOX IMVI melanoma is 52.2%; in the test with SK-MEL-28 melanoma, 94%.
For the compound `COc1ccc(N2CCC(=O)NC2=S)cc1`, the growth in the test with DU-145 prostate was 115%; in the test with K-562 leukemia, 107%; with MALME-3M melanoma, 110%; in the test on MDA-MB-231 breast it was 102%; in the test with RXF 393 renal, 109%; in the test with SF-268 CNS, 99.8%. The growth in the test with SF-295 CNS was 100%; in the test with SF-539 CNS it was 99.4%; with UACC-257 melanoma, 108%; in the test on M14 melanoma it was 98.7%; in the test with HCT-15 colon, 102%; in the test on HT29 colon, 105%. For the same compound, the growth in the test on SNB-75 CNS was 96.6%; with SNB-19 CNS, 105%; in the test with U251 CNS, 103%; in the test on PC-3 prostate it was 107%; with SK-MEL-5 melanoma, 99.2%; with UACC-62 melanoma it was 99.2%. The growth with LOX IMVI melanoma is 94.8%; in the test with SK-MEL-28 melanoma, 111%.
With `CC(=O)Cc1nsc(NC(=O)c2cc(-c3cc(Cl)cc(Cl)c3)oc2C)n1`, the growth in the test with DU-145 prostate is 108%; in the test with K-562 leukemia, 100%; in the test on MALME-3M melanoma, 111%; in the test with MDA-MB-231 breast it was 104%; in the test with RXF 393 renal, 105%; in the test on SF-268 CNS, 88.1%. In addition, the growth is 99.4% in the test on SF-295 CNS; 98.5% in the test on SF-539 CNS; 89% with UACC-257 melanoma; 105% with M14 melanoma; 99.4% in the test with HCT-15 colon; 102% in the test on HT29 colon. Moreover, the growth is 84.1% in the test on SNB-75 CNS; 101% in the test with SNB-19 CNS; 93.2% in the test with U251 CNS; 93.7% in the test on PC-3 prostate; 99.9% with SK-MEL-5 melanoma; 88.7% with UACC-62 melanoma. The growth was 97% in the test on LOX IMVI melanoma and 103% in the test on SK-MEL-28 melanoma.
